Hit rate of the full screen: of about 52,000 compounds, about 4,300 (8.3%) were called active. The sample holds actives, similar compounds and a random draw of the others, so the mix is not that of the screen. Rule as the data show it: active = survival mostly below about 52% (no sharp cut-off); inactive = mostly above about 56%.
Each compound was assayed on DeltatarO mutant (assay: growth inhibition of S. aureus wild type versus tarO mutant, primary screen, teichoic acid synthesis inhibitors, RN4220, OD600 (AID 463173)). Settings: OD600, 18 h, hits give low values, screened at 18.75 µg/mL (by protocol).

Structure (SMILES)	survival
Cc1csc2nc(COC(=O)c3ccc(F)cc3)cc(=O)n12	72% (inactive)
CCOc1ccc(-c2nnc(SCC(=O)c3ccccc3)n2-c2ccccc2)cc1	136% (inactive)
Cc1ccc(O)c(-c2n[nH]c3c2C(c2ccccc2F)N(Cc2ccco2)C3=O)c1 (stereo not drawn)	8% (active)
Cc1cc(C)nc(NS(=O)(=O)c2ccc(NC(=O)COc3ccc(Cl)cc3C)cc2)n1	63% (inactive)
CCN(CCN(C)C)C(=O)Cn1ncc2c([nH]c3ccc(C)cc32)c1=O	88% (inactive)
CCn1c2ccccc2c2cc(CN3CCN(Cc4cc(OC)c(O)c(OC)c4)CC3)ccc21	43% (active)
COc1cc(NC(=O)C(CCS(C)(=O)=O)N2Cc3ccccc3C2=O)cc(OC)c1OC (stereo not drawn)	55% (inactive)
Cc1c(NC(=O)c2cc(-c3cccc(Cl)c3)on2)c(=O)n(-c2ccccc2)n1C	55% (inactive)
CC(C)NC(=O)CCC(=O)N1Cc2ccccc2Oc2ncccc21	0% (active)
CCCS(=O)(=O)N1CCC(N2CCN(Cc3ccc(F)cc3)C(=O)C2=O)CC1	83% (inactive)
CCCSc1ncnc2c1c(-c1ccccc1)cn2-c1ccccc1OC	2% (active)
CNS(=O)(=O)c1cn(CC(=O)Nc2cccc(C(F)(F)F)c2)cc1S(=O)(=O)NC	107% (inactive)
CCc1ccc(NC(=O)C2CCCN(S(=O)(=O)c3cccc4cccnc34)C2)cc1 (stereo not drawn)	58% (active)
Cc1cccc(NC(=O)c2c(NC(=O)c3cccs3)sc3c2CCC(C)C3)c1 (stereo not drawn)	60% (inactive)
Cc1cccc(C(=O)Nc2nnc(S(=O)(=O)N3CCOCC3)s2)c1	58% (inactive)
COc1ccc(C2=NN(C(=O)CCC(=O)O)C(c3ccccc3F)C2)cc1OC (stereo not drawn)	89% (inactive)
CCOc1ccc(C(=O)Nc2ccc3nc(SCc4ccccc4)sc3c2)cc1	91% (inactive)
O=C(Nc1ccccc1-c1ccccc1)NC1CCN(CC(=O)N2CCOCC2)CC1	73% (inactive)
CS(=O)(=O)N1CCc2cc(C(=O)Nc3ccc(Cl)c(C(F)(F)F)c3)ccc21	33% (active)
Cc1c(NC(=O)c2cc(-c3ccc(F)cc3)on2)c(=O)n(-c2ccccc2)n1C	72% (inactive)
COc1ccc(N2CCN(C(=O)C(C)n3c(=O)cc(C(F)(F)F)c4c(C)nn(C)c43)CC2)cc1 (stereo not drawn)	97% (inactive)

Structure (SMILES)	survival
Cc1ccc2cccc(NC(=O)C(C)Oc3ccc(Cl)cc3Cl)c2n1 (stereo not drawn)	-2% (active)
COc1ccc(-c2ccnc3c(-c4ccc(F)cc4)c(C)nn23)cc1OC	88% (inactive)
CCc1ccc(OC(C)c2nc(-c3ccc(-n4cccc4)cc3)no2)cc1 (stereo not drawn)	48% (inactive)
COC(=O)CN1C(=O)C(C)(C)c2cc(S(=O)(=O)Nc3ccc(Br)cc3F)ccc21	90% (inactive)
Cc1ccc(CNc2ncnc3c2nnn3C)cc1	58% (inactive)
CCOC(=O)/C(C#N)=C/c1ccc(-c2ccc(C)cc2)o1	98% (inactive)
Cc1ccc(C(c2cccc(Br)c2)c2c(C)[nH]c3ccccc23)s1 (stereo not drawn)	65% (inactive)
O=C(NCc1ccc(Cl)cc1)C1CCN(C(=O)c2cnn(-c3ccccc3)c2-n2cccc2)CC1	65% (inactive)
CCOC(=O)c1cnc2c(C)cc(C)cc2c1Nc1cccc(C(=O)O)c1	5% (active)
Cc1cc(NS(=O)(=O)c2ccc(NC(=O)COc3ccccc3Br)cc2)no1	67% (inactive)
Cc1ccc(NC(=O)N2CCN(c3cc(-c4noc(C)n4)ccc3C)CC2)c(F)c1	-5% (active)
NC(=O)CSc1ncc2c(n1)-c1ccccc1N(Cc1ccccc1)S2(=O)=O	89% (inactive)
CCOC(=O)c1cnc2ccc(Br)cc2c1NCCN1CCOCC1	76% (inactive)
COc1ccc(Br)cc1C1Sc2ccccc2NC2=C1C(=O)c1ccccc12 (stereo not drawn)	31% (active)
Cc1ccc(C)c(N2CCN(Cc3csc(C)c3)CC2)c1	119% (inactive)
Cc1ccc2nc(NC(=O)CSc3[nH]c(=O)ncc3C)sc2c1	102% (inactive)
CCc1ccc(NC(=O)CN2C(=O)C3(SCC(=O)N3c3ccccc3)c3ccccc32)cc1 (stereo not drawn)	129% (inactive)
COc1ccccc1N1CCN(C(c2ccc(Cl)cc2)c2nnc(-c3cccc(F)c3)o2)CC1 (stereo not drawn)	62% (inactive)
Cc1cccc(OCC(=O)Nc2nnc(S(=O)(=O)N3CCc4ccccc43)s2)c1	16% (active)
CCCN(C(=O)c1cc2c(=O)oc3ccc(C)cc3c2s1)c1ccc(OCC)cc1	48% (inactive)
O=C(Nc1ccc2oc(-c3cccnc3)nc2c1)c1ccc(-c2ccc(Cl)cc2)o1	73% (inactive)

Structure (SMILES)	survival
CCOC(=O)c1cnc2cc(-c3ccc(C)cc3)nn2c1C	74% (inactive)
CC(Oc1ccccc1)C(=O)Nc1nc2ccc(S(N)(=O)=O)cc2s1 (stereo not drawn)	102% (inactive)
COC(=O)c1c(NC(=O)C2c3ccccc3Oc3ccccc32)sc2c1CCC(C)C2 (stereo not drawn)	56% (inactive)
CCc1ccc2oc(C(=O)Nc3ccccc3OC)cc(=O)c2c1	49% (inactive)
Cc1cccn2c(=O)c(C(=O)NCCc3ccccc3)cnc12	58% (inactive)
CCOc1ccc(NC(=O)c2c(NCc3cccs3)sc3c2CCC(C)C3)cc1 (stereo not drawn)	129% (inactive)
O=C(Nc1ccc(C(=O)N2CCN(c3cccc(Cl)c3)CC2)cc1)c1nsc2ccccc12	79% (inactive)
Cc1ccc(C(=O)Nc2ccc(NC(=O)c3cccs3)cc2)cc1C	66% (inactive)
O=C(CSc1nnc(-c2ccccc2Cl)o1)N1CCCc2ccccc21	35% (active)
O=C(NCc1ccccc1Cl)C1CCCN(S(=O)(=O)c2cccc3nsnc23)C1 (stereo not drawn)	91% (inactive)
Cc1cccc(C(=O)Nc2ccc(OCc3cc(=O)n4ccsc4n3)cc2)c1	101% (inactive)
Cc1ccc(C(=O)c2oc3ccccc3c2NC(=O)Cc2coc3c(C)c(C)ccc23)cc1	54% (inactive)
Cc1ccc(Cl)cc1-n1ncc2c(Nc3cccc(C)c3C)ncnc21	82% (inactive)
CCc1ccc(NC(=O)CC2C(=O)N(c3cccc(OC)c3)C(=O)N2Cc2ccco2)cc1 (stereo not drawn)	25% (active)
CCOc1ccc(C2=NC(c3cccs3)=Nc3ccc(C(C)C)cc3N2)cc1	58% (inactive)
COc1ccc(NC(=O)C2CCN(C3=NS(=O)(=O)C(c4ccc(C)c(C)c4)=C3C)CC2)c(OC)c1	91% (inactive)
COc1ccc(NC(=O)c2cc3c(C)nn(-c4ccccc4)c3s2)c(OC)c1	59% (inactive)
O=C(CSc1nc2c(c(=O)[nH]1)CN(Cc1ccc3c(c1)OCO3)CC2)Nc1cccc(Cl)c1	76% (inactive)
O=C(CSc1cn(CCNC(=O)c2ccccc2F)c2ccccc12)Nc1ccccc1F	80% (inactive)
CCCOC(=O)c1ccc(Nc2nc3ccccc3nc2-n2nc(C)cc2C)cc1	24% (active)
CS(=O)(=O)n1nc(-c2ccco2)nc1NCc1ccccc1Cl	61% (inactive)
